IL1B secr inh: inflammasome signaling inhibition, IL-1 beta readout; THP-1 LPS/ATP IL-1B secretion, AlphaLISA, 16 h; hits give low values; activity change, % at 57.5 µM; actives 4.7% (n = 360,000); AID 743279; in the data active = activity change below about -50%; inconclusive = mostly about -30% to -49%
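Secreted IL-1B measured by AlphaLISA bead assay after 16 h compound exposure of THP-1 cells; compounds (final up to 57.5 uM) added 1 h before LPS (250 ng/mL) and ATP (1.25 mM) stimulation; lower signal means less secretion.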
TDP1 cell noCPT: qHTS for Inhibitors of human tyrosyl-DNA phosphodiesterase 1 (TDP1): qHTS in cells in absence of CPT; DT40 Tdp1-/- hTDP1 cells, no CPT, ATP luminescence, 48 h; actives 15% (n = 420,000); Potency, µM (series often up to 46.2 µM), without a hit: at the top dose activity change, negative = growth inhibition, hits mostly inhibitors; also: potency is read from the fitted curve at half-maximal effect; nearly all actives have a fitted effect of over 55% in size
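Growth kinetics read by CellTiter-Glo luminescence after ≥48 hr at 37 °C. Cells: DT40 Tdp1-/- stably carrying human TDP1, 400 per well, compound exposure in the absence of CPT (DMSO vehicle).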
TDP1 cell CPT: growth inhibition of DT40 Tdp1-/-;hTDP1 cells with camptothecin (screen for TDP1 inhibitors) | chicken DT40 Tdp1-/-;hTDP1 cells + 20 nM CPT, ATP luminescence, 48 h | Potency, µM (doses to about 46.2 µM), for inactives: at the top dose activity change, negative = growth inhibition, hits mostly inhibitors | actives 12% (n = 420,000) | AID 686979; also: potency is read from the fitted curve at half-maximal effect; nearly all actives have a fitted effect of over 55% in size
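Chicken DT40 Tdp1-/- cells complemented with human TDP1, 400 cells/well, exposed to compounds plus 20 nM camptothecin for at least 48 h at 37 C; viability read as ATP content by CellTiter-Glo luminescence.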
HT1080NT lethal: kills 2HG-producing HT-1080-NT fibrosarcoma cells; HT-1080-NT fibrosarcoma viability, CellTiter-Glo ATP luminescence, 48 h; Potency, µM (titrated, usually from 46.1 µM), for inactives: top-dose activity, negative = less viability, hits mostly cytotoxic; actives 1.6% (n = 360,000);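 also: NT is the 2HG producing partner of a matched IDH1 knockdown line; potency is read from the fitted curve at half-maximal effect; 0% = DMSO-treated cells and -100% = media-only wells without cells; nearly all actives have a fitted effect of over 55% in size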
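Fibrosarcoma NT cells, 750 per well in 5% FBS RPMI, were exposed to compound for 48 hours. Viability: CellTiter-Glo luminescence.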
HT1080 IDH1KD tx: toxicity to HT-1080 IDH1 knockdown cells (counter line) | HT-1080 IDH1 knockdown viability, ATP luminescence, 48 h | Potency, µM (top dose mostly 46.1 µM), for inactives: top-dose activity, negative = toxicity, hits mostly cytotoxic | actives 2% (n = 360,000);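 also: potency is read from the fitted curve at half-maximal effect; 0% = DMSO wells and -100% = cell-free medium wells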
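Assay cells: HT-1080 with IDH1 knockdown, 750 per well, RPMI/5% FBS. Exposure: 48 h at 37 °C following 2 h pre-incubation. Read: CellTiter-Glo luminescence; fitted concentration-response, curve class assigned.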
Starred values were filed as active, the others as inactive; i = inactive; ? = inconclusive; nt = not tested or not shown; [ ] = another dose, or the depositor's remark. Only some compounds are listed: those with a hit (about 19% of all), similar ones and a draw of the others. Unless noted, calls follow the shape of the dose curve; as a rule, active = well fitted curve in the direction sought with a large enough effect; inconclusive = small, poorly fitted or top-dose-only effect, or another doubt; inactive = no such curve, though single readings can be large; an effect the other way counts as inactive or inconclusive. Unless noted, % is scaled to controls: 0 for no effect and ±100 for the full control effect.

SMILES	IL1B secr inh	TDP1 cell noCPT	TDP1 cell CPT	HT1080NT lethal	HT1080 IDH1KD tx
O=C(C1CCC1)N1CCc2cc(S(=O)(=O)NCc3ccc(F)cc3)ccc21	nt	-26%	?	nt	nt
O=C(C1=C[C@H](C2CCCCC2)C[C@H](OCCCCO)O1)N1CCN(Cc2ccc3c(c2)OCO3)CC1	?	18µM*	12µM*	-3%	-5%
CCC(=O)N1CCN(c2ccnc3cc(Cl)ccc23)CC1	-8	?	?	-8%	2%
CCN1CCN(CC(=O)Nc2cc(S(=O)(=O)N3CCCCC3)ccc2Cl)CC1	-12	-10%	-25%	-7%	-11%
COc1ccc(C2c3c(ncn(CCN4CCOCC4)c3=N)Oc3ccc4ccccc4c32)cc1 (stereo not given)	?	18µM*	?	-12%	-13%
O=C(c1ccc2ncsc2c1)N1CCN(c2ccc(O)cc2)CC1	1	21µM*	?	2%	6%
CCCNC(=O)c1cc(-c2ccco2)on1	-57*	9.2µM*	9.2µM*	-30%	?
CC(C)Sc1nc2c(cnn2-c2ccccc2)c(=O)[nH]1	-7	-28%	-15%	7%	7%
COc1cccc(CN(C)C(=O)c2cccc(S(=O)(=O)N3CCN(Cc4ccccc4)CC3)c2)c1OC	-14	16µM*	13µM*	?	-22%
Cc1ccc(-c2cnc3n2CCCCC3)cc1	9	26µM*	?	-4%	0%
COc1cc(CC(=O)OCc2cccc([N+](=O)[O-])c2)cc(OC)c1OC	11	?	0%	2%	-15%
COc1ccc(NC(=O)CSc2nnnn2-c2ccc(F)cc2)cc1	-7	?	-11%	-4%	-17%
O=C(Nc1ccccc1C(=O)NC(Cc1ccccc1)C(=O)O)c1ccccc1 (stereo not given)	-11	-3%	-7%	15%	7%
COc1ccc(NC(=O)Nc2nnc(C(C)(C)C)s2)cc1	-26	?	-26%	5%	2%
CN1CCN(CCCNC(=O)CCc2nnc3n(Cc4ccccc4Cl)c(=O)c4ccccc4n23)CC1	-13	0%	-18%	-1%	2%
C=CCc1cc(/C=N\NC(=O)CSc2nnc(CCCc3ccc(OC)c(C)c3)o2)cc(OC)c1O	-6	?	?	-13%	-6%
CSc1ccccc1NC(=S)Nc1cccc(C(F)(F)F)c1	0	-28%	-30%	8%	2%
CCCCOc1ccc(CSC(=N)N)cc1Cl	-101*	18µM*	15µM*	18µM*	15µM*
CN(C)C(CNC(C(=O)Nc1ccc(F)cc1)c1ccccc1)c1ccccc1 (stereo not given)	-80*	?	-20%	-27%	-27%
Cc1cc(/C=C2/SC(=S)N(c3cccc(Cl)c3)C2=O)c(C)n1-c1cccnc1	-64*	2.1µM*	2.6µM*	?	3.3µM*
CC(CNC(=O)C1CCN(C(=O)N2CCOc3ccc(Cl)cc32)CC1)c1ccccc1 (stereo not given)	nt	16µM*	?	nt	nt
CCOc1ccc(CCNC(=O)CS(=O)(=O)Cc2nc(-c3ccccc3F)oc2C)cc1	-61*	12µM*	?	-22%	-16%
CCC(C)[C@H](NC(=O)[C@@H]1Cc2ccccc2CN1)C(=O)Nc1ccc2c(c1)OCO2 (stereo not given in full)	-18	-3%	?	-4%	-2%
Cc1ccc(Cl)cc1-n1ncc2c(NC3CCCCC3)ncnc21	nt	15µM*	9.2µM*	nt	nt
Cc1cccc(C)c1NC(=O)Cc1cccs1	11	-4%	0%	12%	1%
SMILES	IL1B secr inh	TDP1 cell noCPT	TDP1 cell CPT	HT1080NT lethal	HT1080 IDH1KD tx
Cc1cccc[n+]1CC(=O)c1ccc(NC(=O)c2ccccc2)cc1	23	?	?	4%	-6%
Cc1c(C(=O)NNC(=S)NCc2ccc(Cl)cc2)oc2ccccc12	-5	-5%	6%	-9%	10%
NC(=O)CC1Nc2cccc3cccc(c23)NC1=O (stereo not given)	0	2%	17%	-5%	0%
COc1ccc(-c2[nH]ncc2CN2CCC(O)(c3ccc(Cl)cc3)CC2)cc1	-59*	10µM*	?	?	?
O=C(c1ccco1)N1CCN(C(=O)c2ccc(-c3ccc(Cl)cc3)o2)CC1	-6	?	18µM*	11%	10%
c1ccc2c(C(c3nnnn3-c3ccc4c(c3)OCCO4)N3CCCC3)ccnc2c1 (stereo not given)	51	?	-2%	7%	1%
COCCC1CCCCN1Cc1nc(N2CCCCC2)c2cc(OC)c(OC)cc2n1 (stereo not given)	nt	-23%	-6%[9.04 µM]	nt	nt
Clc1cccc(-n2ncc3c(NC4CCCCC4)ncnc32)c1	nt	18µM*	?	nt	nt
CC(C)N(C(=O)N1CCN(c2ccnc3cc(Cl)ccc23)CC1)C(C)C	-84*	9.2µM*	12µM*	-21%	-21%
COc1ccccc1CNC(=O)c1ccc(N2CCCC2)c(NC(=O)NCc2ccc(F)cc2)c1	nt	-28%	?	nt	nt
COc1ccc(-n2cc(CNC3CCN(C)CC3)c(-c3cccc(F)c3)n2)cc1	-63*	15µM*	15µM*	21µM*	21µM*
CCOC(=O)c1c(C)[nH]c(CCC(=O)Nc2cc(C)cc(C)c2)c1C	nt	23µM*	?	nt	nt
C=CCc1cccc(/C=N/NC(=O)CCCNc2ccc(C)cc2)c1O	37	21µM*	-88%	?	?
Cc1ccc2c(C(=O)CN3CCSCC3)c(C)[nH]c2c1	-11	?	16µM*	1%	-2%
COc1ccc(CCNc2c3ccccc3nc3ccccc23)cc1OC	-94*	21µM*	?	21µM*	?
Cc1ccccc1CN1CCN(S(C)(=O)=O)CC1	-5	-11%	0%	-7%	-3%
CC[n+]1c(-c2ccccc2)csc1Nc1c(C)n(C)n(-c2ccccc2)c1=O	0	-39%	?	-1%	1%
Cc1ccc(-c2nc(NCc3ccco3)c3ccccc3n2)cc1	5	?	?	?	-15%
O=C(/C=C/c1ccccc1Cl)Nc1cccc(S(=O)(=O)NC2=NCCCCC2)c1	-64*	?	?	?	-13%
Cc1nc2ccccc2c(=O)n1C1CCCCCC1	17	?	?	-2%	-7%
CCC(CC)C(=O)Oc1c(Sc2ccccc2[N+](=O)[O-])c(C)nn1C(C)(C)C	-19	?	?	-8%	-4%
Cc1ccc(SCc2[nH]nc3c2C2(C(=O)N(C)c4ccccc42)C(C#N)=C(N)O3)cc1 (stereo not given)	-6	?	-10%	15µM*	?
COc1cccc(S(=O)(=O)N(C)C[C@H]2OCc3cnnn3CCCC(=O)N([C@@H](C)CO)C[C@H]2C)c1	-14	-16%	3%	2%	8%
CCOC(=O)c1ccc(NC(=O)Cn2c(=O)cc(C)c3c(C)nn(-c4ccc(CC)cc4)c32)cc1	nt	-18%	?	nt	nt
